Unmarked numbers belong to inactive results.
target: COPS5 (UniProt Q92905); experiment: log2 ratio of Biotin-Ahx-Ub-VS probe labelling (fragment/DMSO); higher = less target engagement (more negative = stronger competition), active = hit call of the paper (q ≤ 0.05, log2 ratio ≤ -1); settings: compound concentration: 200 uM; treatment time: 3 h
Procedure: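 Competitive ABPP in HEK293T cell lysate. Lysates were treated with each chloroacetamide fragment at 200 µM for 3 h, then with Biotin-Ahx-Ub-VS (0.5 µM, 1 h), NeutrAvidin-enriched and analysed by diaPASEF LC-MS/MS. Protein LFQ was median-normalised; average log2 ratio is fragment/DMSO from an unpaired t-test (n=3 treated, n=44 DMSO). Hits: q ≤ 0.05, log2 ratio ≤ -1, unique peptides ≥ 2.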

Sequence of COPS5 (Q92905 whole entry, looked up, the tested form may be a part): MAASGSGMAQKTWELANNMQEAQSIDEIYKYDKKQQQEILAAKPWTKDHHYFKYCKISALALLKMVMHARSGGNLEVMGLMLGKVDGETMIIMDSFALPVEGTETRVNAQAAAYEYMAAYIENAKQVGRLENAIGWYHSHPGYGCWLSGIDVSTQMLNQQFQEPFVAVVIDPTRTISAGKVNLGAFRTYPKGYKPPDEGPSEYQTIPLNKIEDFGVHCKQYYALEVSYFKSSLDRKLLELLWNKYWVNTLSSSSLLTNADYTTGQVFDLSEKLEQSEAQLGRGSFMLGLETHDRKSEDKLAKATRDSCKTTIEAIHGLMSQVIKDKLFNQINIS

SMILES	log2 ratio of Biotin-Ahx-Ub-VS probe labelling
CNC(=O)C1(NC(=O)CCl)CCCCC1	0.00317
Cl.O=C(CCl)N[C@H]1C[C@@H](n2cccn2)C1	-0.0476
Cc1cc(NC(=O)CCl)n(-c2ccccc2)n1	-0.0499
O=C(CCl)NCc1ccc(N2CCOCC2)c(F)c1	-0.0355
O=C(CCl)N(C1=CCCCC1)C1CC1	-0.00116
Cl.Cn1ncc2c1CCCC2NC(=O)CCl (stereo not given)	-0.0371
CC1CN(c2ccc(NC(=O)CCl)cc2)CC(C)O1 (stereo not given)	0.159
O=C(CCl)NCc1cccc(F)c1	0.17
N#Cc1ccccc1N1CCN(C(=O)CCl)CC1	-0.271
CS(=O)(=O)N1CCCN(C(=O)CCl)CC1	0.193
O=C(CCl)N1CCc2[nH]c3ccccc3c2C1	-0.0163
Cl.O=C(CCl)NCc1cc2c(nc1O)CCCC2	-0.023
O=C(CCl)Nc1ccc2c(c1)OC(F)(F)O2	-0.156
Cc1ccc(CN(C)C(=O)CCl)o1	0.0171
COCC[C@@H](NC(=O)CCl)c1ccccc1	0.222
O=C(CCl)NCC1(c2ccccc2)CC1	0.0827
CN(C)C(=O)c1ccc(CNC(=O)CCl)cc1	0.0838
Cl.Cn1c(CNC(=O)CCl)nc2cccnc21	0.0916
O=C(CCl)N1CCC(S(=O)(=O)c2ccc(F)cc2)CC1	-0.0227
Cc1ccc(N(CCC#N)C(=O)CCl)cc1C	0.127

SMILES	log2 ratio of Biotin-Ahx-Ub-VS probe labelling
O=C(CCl)Nc1ccc(F)cc1F	-0.115
CCN(Cc1ccc(C#N)cc1F)C(=O)CCl	-0.0333
O=C(CCl)NC1CCN(C(=O)C2CCCCC2)CC1	-0.188
O=C(CCl)NC1CCC(C(F)(F)F)CC1 (stereo not given)	-0.114
Cc1nc(-c2cccc(NC(=O)CCl)c2)cs1	-0.0825
O=C(CCl)NCc1noc(C2CC2)n1	0.133
Cl.O=C(CCl)N1CCn2cncc2C1	-0.298
CN(C(=O)CCl)c1nc2ccccc2s1	-0.0311
O=C(CCl)N1CCC(O)(Cc2ccc(F)cc2)C1 (stereo not given)	0.0199
O=C(CCl)Nc1cccc2ncccc12	0.251
O=C(CCl)N1CCOC(CCc2ccccc2)C1 (stereo not given)	-0.026
O=C(CCl)NCCC1=CCCCC1	0.0168
Cc1cccc(N2CCC(NC(=O)CCl)C2=O)c1 (stereo not given)	-0.0421
Cl.O=C(CCl)N1CCc2ncncc2C1	-0.0201
Cl.Cn1nccc1C(NC(=O)CCl)c1ccccc1 (stereo not given)	0.313
O=C(CCl)Nc1ccc(F)cc1Cl	-0.284
Cl.Cn1cnc2cc(CNC(=O)CCl)ccc21	-0.125
Cl.O=C(CCl)N1CCC(Cc2nccs2)C1 (stereo not given)	0.114
CC(=O)Nc1ccc(NC(=O)CCl)cc1	-0.0874
N#Cc1ccc(CNC(=O)CCl)cc1	0.228
